# Source: the supplement of paper PMC6897291
# Structures can show the parent of a compound that is named as a salt.
# Tested on: U-2932
# Assay: growth inhibition by drug plus 177Lu-lilotomab satetraxetan (1 - RLU/untreated control) (fraction); higher = stronger inhibition
# Conditions: 10 nM; time (day): 3; 177Lu-lilotomab satetraxetan 1 ug/ml
# How it was run: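 With or without 18 h pretreatment by a radiolabelled anti-CD37 antibody conjugate (~600 MBq/mg; 0.5 µg/ml RIVA, 1 µg/ml U-2932), RIVA and U-2932 cells were washed and plated at 3,000 cells/well. Pre-printed compound doses were 10/100 nM for RIVA and 10/1,000 nM for U-2932. Growth inhibition uses RealTime-Glo RLU relative to the untreated no-drug wells. The calculation is 1 − RLU/mean of 48 such wells per plate, with reads daily from day 3 after 1 h at 37°C.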
row,Structure (SMILES),growth inhibition by drug plus 177Lu-lilotomab satetraxetan
1,Nc1nc2[nH]cc(CCc3ccc(C(=O)N[C@@H](CCC(=O)O)C(=O)O)cc3)c2c(=O)[nH]1 [Pemetrexed],-0.058
2,COc1cc2nccc(Oc3ccc(NC(=O)Nc4cc(C)on4)c(Cl)c3)c2cc1OC [Tivozanib (AV-951)],0.0499
3,CCC(=O)N1CCN(c2ccc(-n3c(=O)ccc4cnc5ccc(-c6cnc7ccccc7c6)cc5c43)cc2C(F)(F)F)CC1 [Torin 1],0.168
4,COc1cccc2c1C(=O)c1c(O)c3c(c(O)c1C2=O)C[C@@](O)(C(=O)CO)C[C@@H]3O[C@H]1C[C@H](N)[C@@H](O)[C@H](C)O1 [Epirubicin Hydrochloride],0.24
5,Clc1ccc(Nc2nnc(Cc3ccncc3)c3ccccc23)cc1 [Vatalanib dihydrochloride (PTK787)],-0.0142
6,COc1cc2nccc(Oc3ccc(NC(=O)C4(C(=O)Nc5ccc(F)cc5)CC4)cc3)c2cc1OC [XL-184 free base (Cabozantinib)],0.0398
7,C[C@@H](O[C@H]1OCCN(Cc2n[nH]c(=O)[nH]2)[C@H]1c1ccc(F)cc1)c1cc(C(F)(F)F)cc(C(F)(F)F)c1 [Aprepitant (MK-0869)],-0.142
8,COc1cc2c(cc1O)CC[C@@H]1[C@@H]2CC[C@]2(C)[C@@H](O)CC[C@@H]12 [2-Methoxyestradiol],-0.116
9,CNCc1ccc(-c2[nH]c3cc(F)cc4c3c2CCNC4=O)cc1,0.05
10,CC[C@@]1(O)C(=O)OCc2c1cc1n(c2=O)Cc2cc3c(CN(C)C)c(O)ccc3nc2-1 [Topotecan HCl],0.403
11,Nc1cc(C(F)(F)F)c(-c2cc(N3CCOCC3)nc(N3CCOCC3)n2)cn1,-0.138
12,CC(C)(C)c1ccc(S(=O)(=O)/C=C/C#N)cc1,-0.0145
13,C[C@]1(c2nc3c(C(N)=O)cccc3[nH]2)CCCN1 [ABT-888 (Veliparib)],-0.0353
14,Cc1ccc(NC(=O)c2ccc(CN3CC[C@H](N(C)C)C3)c(C(F)(F)F)c2)cc1Nc1nccc(-c2cncnc2)n1 [Bafetinib (INNO-406)],0.0136
15,C[C@]12CC[C@@H]3c4ccc(O)cc4CC[C@H]3[C@@H]1CCC2=O [Estrone],0.0282
16,O=C(c1ccc(OCCN2CCCCC2)cc1)c1c(-c2ccc(O)cc2)sc2cc(O)ccc12 [Evista (Raloxifene Hydrochloride)],-0.0103
17,CCN(CC)CCNC(=O)c1c(C)[nH]c(/C=C2\C(=O)Nc3ccc(F)cc32)c1C [Sunitinib Malate (Sutent)],-0.0903
18,CCOc1ccc(Nc2nc(-c3c(C)nc4ccccn34)cs2)cc1,0.151
19,C=CC(=O)N1CCC[C@@H](n2nc(-c3ccc(Oc4ccccc4)cc3)c3c(N)ncnc32)C1,0.46

row,Structure (SMILES),growth inhibition by drug plus 177Lu-lilotomab satetraxetan
1,CS(=O)(=O)c1cccc(CNc2nc(Nc3ccc4c(c3)CCC(=O)N4)ncc2C(F)(F)F)c1,-0.0177
2,CC(NC(=O)c1ccccc1/N=C/c1c(O)ccc2ccccc12)c1ccccc1 (stereo not drawn) [Sirtinol],0.0459
3,CN(Cc1cnc2nc(N)nc(N)c2n1)c1ccc(C(=O)N[C@@H](CCC(=O)O)C(=O)O)cc1 [Abitrexate (Methotrexate)],-0.123
4,OCCn1cc(-c2cnc3nnn(Cc4ccc5ncccc5c4)c3n2)cn1,-0.0346
5,COc1cc(Nc2ncc(F)c(Nc3ccc4c(n3)NC(=O)C(C)(C)O4)n2)cc(OC)c1OC [R406(free base)],-0.0151
6,COc1cccc2c1C(=O)c1c(O)c3c(c(O)c1C2=O)C[C@@](O)(C(=O)CO)C[C@@H]3O[C@H]1C[C@H](N)[C@H](O)[C@H](C)O1 [Doxorubicin (Adriamycin)],0.422
7,CN(NC(=O)CC(=O)NN(C)C(=S)c1ccccc1)C(=S)c1ccccc1 [Elesclomol],0.854
8,"CN(C)CCOc1ccc(/C(=C(/CCCl)c2ccccc2)c2ccccc2)cc1 [Toremifene Citrate (Fareston, Acapodene)]",0.111
9,CN1CCN(CCOc2cc(OC3CCOCC3)c3c(Nc4c(Cl)ccc5c4OCO5)ncnc3c2)CC1 [Saracatinib (AZD0530)],-0.0675
10,CC(C)C[C@H](NC(=O)[C@H](Cc1ccccc1)NC(=O)c1cnccn1)B(O)O [Bortezomib (Velcade)],0.952
11,Cn1cncc1[C@@](N)(c1ccc(Cl)cc1)c1ccc2c(c1)c(-c1cccc(Cl)c1)cc(=O)n2C [Tipifarnib (Zarnestra)],0.0185
12,COC(=O)c1ccc2c(C(=Nc3ccc(N(C)C(=O)CN4CCN(C)CC4)cc3)c3ccccc3)c(O)[nH]c2c1 [BIBF1120 (Vargatef)],-0.06
13,CC[C@@H]1/C=C(\C)C[C@H](C)C[C@H](OC)[C@H]2O[C@@](O)(C(=O)C(=O)N3CCCC[C@H]3C(=O)O[C@H](/C(C)=C/[C@@H]3CC[C@H](Cl)[C@H](OC)C3)[C@H](C)[C@@H](O)CC1=O)[C@H](C)C[C@@H]2OC [Pimecrolimus],0.198
14,CN(C)CCOc1ccc(-c2nc(-c3ccncc3)c(-c3ccc4c(c3)CC/C4=N\O)[nH]2)cc1,-0.0652
15,COc1ccc(CCN2CCN(CCCc3ccccc3)CC2)cc1OC,-0.0743
16,CNC(=O)c1cc(Oc2ccc(NC(=O)Nc3cc(C(C)(C)C)nn3-c3ccc4ncccc4c3)c(F)c2)ccn1 [DCC-2036 (Rebastinib)],0.0343
17,CCC(C)(C)C(=O)O[C@H]1C[C@@H](C)C=C2C=C[C@H](C)[C@H](CC[C@@H]3C[C@@H](O)CC(=O)O3)[C@H]21 [Simvastatin (Zocor)],-0.0665
18,CCc1ccc(CCOc2ccc(CC3SC(=O)NC3=O)cc2)nc1 (stereo not drawn) [Pioglitazone (Actos)],-0.113
19,O=C(O)C(Cc1c[nH]c2ccccc12)N1C(=O)c2ccccc2C1=O (stereo not drawn),-0.0896
